Tests used:
Assay in all cases: log2 ratio of Biotin-Ahx-Ub-VS probe labelling (fragment/DMSO); higher = less target engagement (more negative = stronger competition), active = hit call of the paper (q ≤ 0.05, log2 ratio ≤ -1)
Details in all cases: compound concentration: 200 uM; treatment time: 3 h
USP42 = target: T1, USP42 (UniProt Q9H9J4)
T1 sequence (whole entry): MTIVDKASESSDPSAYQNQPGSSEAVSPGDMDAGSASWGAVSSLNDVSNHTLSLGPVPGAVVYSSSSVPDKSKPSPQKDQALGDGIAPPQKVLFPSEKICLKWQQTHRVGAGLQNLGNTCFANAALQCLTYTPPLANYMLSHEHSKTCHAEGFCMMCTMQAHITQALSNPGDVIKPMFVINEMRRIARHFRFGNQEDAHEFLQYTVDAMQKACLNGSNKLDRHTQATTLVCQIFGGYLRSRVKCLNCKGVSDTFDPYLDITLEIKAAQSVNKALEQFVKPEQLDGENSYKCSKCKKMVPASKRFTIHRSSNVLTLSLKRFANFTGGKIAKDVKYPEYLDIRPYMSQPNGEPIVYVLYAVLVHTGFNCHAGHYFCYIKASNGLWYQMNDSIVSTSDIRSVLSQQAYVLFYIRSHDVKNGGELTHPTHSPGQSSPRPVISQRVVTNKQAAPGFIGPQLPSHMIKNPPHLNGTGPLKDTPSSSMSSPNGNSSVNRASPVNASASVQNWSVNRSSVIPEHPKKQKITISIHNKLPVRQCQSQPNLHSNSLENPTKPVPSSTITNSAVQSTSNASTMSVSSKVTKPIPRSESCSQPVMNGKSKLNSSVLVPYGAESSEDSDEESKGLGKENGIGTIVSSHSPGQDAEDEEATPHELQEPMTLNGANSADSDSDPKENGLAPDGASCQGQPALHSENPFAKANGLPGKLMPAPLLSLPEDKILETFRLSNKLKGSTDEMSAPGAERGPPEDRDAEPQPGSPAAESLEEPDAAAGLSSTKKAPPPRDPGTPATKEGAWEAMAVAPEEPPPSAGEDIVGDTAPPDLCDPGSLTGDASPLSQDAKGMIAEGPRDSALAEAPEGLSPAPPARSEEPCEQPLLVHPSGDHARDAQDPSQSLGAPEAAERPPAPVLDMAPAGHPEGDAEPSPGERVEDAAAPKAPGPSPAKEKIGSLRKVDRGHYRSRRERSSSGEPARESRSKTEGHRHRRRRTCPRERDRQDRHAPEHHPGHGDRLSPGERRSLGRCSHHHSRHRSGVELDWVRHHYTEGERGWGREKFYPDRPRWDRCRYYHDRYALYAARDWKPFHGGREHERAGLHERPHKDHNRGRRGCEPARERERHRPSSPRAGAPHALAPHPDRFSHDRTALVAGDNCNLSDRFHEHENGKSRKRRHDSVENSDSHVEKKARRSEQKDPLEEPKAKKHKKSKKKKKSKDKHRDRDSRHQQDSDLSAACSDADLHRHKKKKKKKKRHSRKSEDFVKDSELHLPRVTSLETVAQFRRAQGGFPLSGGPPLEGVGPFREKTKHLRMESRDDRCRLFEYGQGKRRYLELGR
In short: (§1)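 HEK293T lysate in Tris/CHAPS/IGEPAL buffer with protease inhibitors (495 µg per sample) was given fragment at 200 µM or vehicle for 3 h, in triplicate. It then received Biotin-Ahx-Ub-VS at 0.5 µM final for 1 h. Labelled DUBs were NeutrAvidin-enriched, digested with LysC and trypsin, and run by diaPASEF LC-MS/MS. Values are average log2 fragment/vehicle ratios by unpaired t-test on global-median-normalised Spectronaut quantities of proteins with ≥2 unique peptides.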

USP46 = USP46 (UniProt P62068)
In short: as §1

USP47 = target: T2, USP47 (UniProt Q96K76)
T2 sequence (whole entry): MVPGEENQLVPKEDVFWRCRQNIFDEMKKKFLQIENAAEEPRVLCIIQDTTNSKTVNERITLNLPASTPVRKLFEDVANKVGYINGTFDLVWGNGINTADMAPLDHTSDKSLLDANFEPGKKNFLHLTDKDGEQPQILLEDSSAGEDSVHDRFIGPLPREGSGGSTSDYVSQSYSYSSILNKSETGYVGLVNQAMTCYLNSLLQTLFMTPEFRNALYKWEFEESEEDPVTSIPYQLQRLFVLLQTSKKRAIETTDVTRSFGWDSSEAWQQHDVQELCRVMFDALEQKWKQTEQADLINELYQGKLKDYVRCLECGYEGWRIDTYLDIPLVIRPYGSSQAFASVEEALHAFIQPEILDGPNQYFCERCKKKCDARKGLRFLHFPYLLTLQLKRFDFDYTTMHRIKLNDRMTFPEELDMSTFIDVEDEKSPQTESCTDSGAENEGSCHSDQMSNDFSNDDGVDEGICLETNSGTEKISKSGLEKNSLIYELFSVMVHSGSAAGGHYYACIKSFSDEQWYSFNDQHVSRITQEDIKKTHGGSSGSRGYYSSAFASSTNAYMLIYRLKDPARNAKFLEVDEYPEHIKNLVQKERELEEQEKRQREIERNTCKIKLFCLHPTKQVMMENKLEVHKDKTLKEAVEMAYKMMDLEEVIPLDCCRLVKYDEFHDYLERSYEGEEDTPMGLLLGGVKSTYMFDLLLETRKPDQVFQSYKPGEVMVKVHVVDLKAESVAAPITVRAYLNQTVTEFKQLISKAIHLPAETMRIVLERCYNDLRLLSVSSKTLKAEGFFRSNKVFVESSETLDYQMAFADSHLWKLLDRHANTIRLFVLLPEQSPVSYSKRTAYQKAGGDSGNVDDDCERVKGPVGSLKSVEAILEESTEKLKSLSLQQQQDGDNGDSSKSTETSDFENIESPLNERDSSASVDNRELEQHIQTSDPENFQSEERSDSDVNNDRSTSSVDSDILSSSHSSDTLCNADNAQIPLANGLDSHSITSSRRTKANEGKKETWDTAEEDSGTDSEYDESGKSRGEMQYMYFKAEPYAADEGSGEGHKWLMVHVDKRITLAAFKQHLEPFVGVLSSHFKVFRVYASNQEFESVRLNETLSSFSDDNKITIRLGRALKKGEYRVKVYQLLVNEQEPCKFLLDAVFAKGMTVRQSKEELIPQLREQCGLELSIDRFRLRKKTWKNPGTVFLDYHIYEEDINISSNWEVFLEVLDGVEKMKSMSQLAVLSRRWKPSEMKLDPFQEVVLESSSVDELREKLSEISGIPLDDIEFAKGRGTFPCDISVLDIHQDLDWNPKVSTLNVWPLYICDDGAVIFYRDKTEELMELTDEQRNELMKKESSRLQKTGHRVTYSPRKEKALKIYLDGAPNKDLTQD
In short: as §1

USP48 = target: T3, USP48 (UniProt Q86UV5)
T3 sequence (whole entry): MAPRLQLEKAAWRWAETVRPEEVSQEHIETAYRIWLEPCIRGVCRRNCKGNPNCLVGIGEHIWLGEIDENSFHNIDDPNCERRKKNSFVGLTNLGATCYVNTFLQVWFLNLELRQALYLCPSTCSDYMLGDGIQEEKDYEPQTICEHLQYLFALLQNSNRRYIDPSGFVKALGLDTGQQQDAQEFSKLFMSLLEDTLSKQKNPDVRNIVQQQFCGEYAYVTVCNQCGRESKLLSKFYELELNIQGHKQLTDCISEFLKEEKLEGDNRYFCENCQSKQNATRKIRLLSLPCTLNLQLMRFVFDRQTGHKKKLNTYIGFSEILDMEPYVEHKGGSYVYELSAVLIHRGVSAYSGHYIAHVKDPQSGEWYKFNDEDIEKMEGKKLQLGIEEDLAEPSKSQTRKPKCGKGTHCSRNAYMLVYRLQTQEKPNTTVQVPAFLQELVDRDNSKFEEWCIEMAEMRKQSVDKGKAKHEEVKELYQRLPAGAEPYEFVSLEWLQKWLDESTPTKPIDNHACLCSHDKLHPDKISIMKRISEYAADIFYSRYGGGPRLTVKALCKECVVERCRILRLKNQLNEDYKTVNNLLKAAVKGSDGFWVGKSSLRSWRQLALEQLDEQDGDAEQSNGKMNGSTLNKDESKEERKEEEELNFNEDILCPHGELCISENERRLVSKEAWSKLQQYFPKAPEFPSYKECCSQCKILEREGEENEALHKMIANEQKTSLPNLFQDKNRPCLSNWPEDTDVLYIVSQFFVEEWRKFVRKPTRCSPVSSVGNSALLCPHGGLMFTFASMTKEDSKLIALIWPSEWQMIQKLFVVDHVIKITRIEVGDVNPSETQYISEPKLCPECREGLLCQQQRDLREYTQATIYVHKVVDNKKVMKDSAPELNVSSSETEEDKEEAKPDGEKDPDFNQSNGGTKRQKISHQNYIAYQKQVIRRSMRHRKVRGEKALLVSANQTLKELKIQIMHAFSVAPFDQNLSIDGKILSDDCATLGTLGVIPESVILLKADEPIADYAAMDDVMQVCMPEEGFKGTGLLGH
In short: as §1

USP5 = target: T4, USP5 (UniProt P45974)
T4 sequence (whole entry): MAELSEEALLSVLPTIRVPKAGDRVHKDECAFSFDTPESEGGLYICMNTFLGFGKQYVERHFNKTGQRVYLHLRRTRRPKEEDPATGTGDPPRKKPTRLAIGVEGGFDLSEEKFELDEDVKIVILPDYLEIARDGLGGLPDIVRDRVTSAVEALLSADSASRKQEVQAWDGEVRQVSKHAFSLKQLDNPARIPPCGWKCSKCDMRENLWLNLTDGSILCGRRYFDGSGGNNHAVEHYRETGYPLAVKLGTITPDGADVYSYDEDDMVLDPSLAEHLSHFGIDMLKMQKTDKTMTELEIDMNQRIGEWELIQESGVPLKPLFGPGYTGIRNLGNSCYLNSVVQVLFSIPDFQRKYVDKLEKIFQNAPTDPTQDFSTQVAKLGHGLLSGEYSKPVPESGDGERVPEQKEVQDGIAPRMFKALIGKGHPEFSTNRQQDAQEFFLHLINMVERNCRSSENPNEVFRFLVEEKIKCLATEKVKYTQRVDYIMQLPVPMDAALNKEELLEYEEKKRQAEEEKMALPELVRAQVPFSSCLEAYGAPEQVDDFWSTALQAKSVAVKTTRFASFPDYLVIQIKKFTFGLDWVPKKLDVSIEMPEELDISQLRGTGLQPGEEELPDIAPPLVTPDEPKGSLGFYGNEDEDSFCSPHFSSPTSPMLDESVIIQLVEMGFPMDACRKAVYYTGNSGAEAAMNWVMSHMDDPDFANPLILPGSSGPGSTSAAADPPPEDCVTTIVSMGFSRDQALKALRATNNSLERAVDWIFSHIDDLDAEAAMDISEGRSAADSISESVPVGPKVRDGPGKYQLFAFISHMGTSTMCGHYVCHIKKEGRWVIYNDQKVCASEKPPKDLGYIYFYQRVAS
In short: as §1

USP54 = USP54 (UniProt Q70EL1)
In short: as §1

USP7 = USP7 (UniProt Q93009)
In short: as §1

USP8 = target: T5, USP8 (UniProt P40818)
T5 sequence (whole entry): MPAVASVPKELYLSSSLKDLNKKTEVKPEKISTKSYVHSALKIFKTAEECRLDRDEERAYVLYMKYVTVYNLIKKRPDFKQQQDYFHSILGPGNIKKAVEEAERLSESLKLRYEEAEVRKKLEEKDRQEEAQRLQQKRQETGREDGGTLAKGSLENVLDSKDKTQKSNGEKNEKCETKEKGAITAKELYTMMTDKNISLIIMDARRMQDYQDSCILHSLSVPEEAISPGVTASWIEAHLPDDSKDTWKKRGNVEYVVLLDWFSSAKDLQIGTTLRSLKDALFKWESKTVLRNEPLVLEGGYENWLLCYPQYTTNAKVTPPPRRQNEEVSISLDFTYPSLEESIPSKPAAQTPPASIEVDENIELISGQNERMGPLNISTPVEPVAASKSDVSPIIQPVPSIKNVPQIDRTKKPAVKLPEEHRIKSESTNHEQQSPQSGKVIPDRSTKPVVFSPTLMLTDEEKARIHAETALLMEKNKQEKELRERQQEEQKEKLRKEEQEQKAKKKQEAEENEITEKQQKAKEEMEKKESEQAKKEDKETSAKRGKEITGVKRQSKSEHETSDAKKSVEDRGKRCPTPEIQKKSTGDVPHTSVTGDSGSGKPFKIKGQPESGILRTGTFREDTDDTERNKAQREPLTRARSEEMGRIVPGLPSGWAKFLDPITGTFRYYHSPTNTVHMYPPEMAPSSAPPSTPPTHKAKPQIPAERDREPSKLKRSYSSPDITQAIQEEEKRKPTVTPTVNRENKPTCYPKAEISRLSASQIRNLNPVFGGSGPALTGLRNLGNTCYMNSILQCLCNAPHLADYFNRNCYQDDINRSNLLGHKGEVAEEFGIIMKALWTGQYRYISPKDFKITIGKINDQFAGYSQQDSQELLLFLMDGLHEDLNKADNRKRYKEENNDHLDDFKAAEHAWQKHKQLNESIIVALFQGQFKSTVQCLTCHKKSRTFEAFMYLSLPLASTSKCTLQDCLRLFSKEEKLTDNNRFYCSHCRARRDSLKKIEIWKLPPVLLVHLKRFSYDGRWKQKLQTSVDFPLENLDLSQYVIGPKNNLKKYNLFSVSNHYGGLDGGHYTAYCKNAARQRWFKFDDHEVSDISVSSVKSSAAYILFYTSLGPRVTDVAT
In short: as §1

USP9X = USP9X (UniProt Q93008)
In short: as §1

UniProt O00487 = target: UniProt O00487
In short: as §1

Measured: log2 ratio of Biotin-Ahx-Ub-VS probe labelling

UniProt O00487, sequence (O00487 whole entry): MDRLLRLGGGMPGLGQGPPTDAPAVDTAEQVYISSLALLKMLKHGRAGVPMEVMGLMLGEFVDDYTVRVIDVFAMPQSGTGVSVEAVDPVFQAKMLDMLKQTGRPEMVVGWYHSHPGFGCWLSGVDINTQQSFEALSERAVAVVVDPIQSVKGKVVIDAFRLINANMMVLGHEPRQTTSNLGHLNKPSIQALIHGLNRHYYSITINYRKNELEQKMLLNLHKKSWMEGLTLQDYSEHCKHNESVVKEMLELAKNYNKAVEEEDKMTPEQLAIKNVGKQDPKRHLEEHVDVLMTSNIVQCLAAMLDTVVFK
USP46, sequence (P62068 whole entry): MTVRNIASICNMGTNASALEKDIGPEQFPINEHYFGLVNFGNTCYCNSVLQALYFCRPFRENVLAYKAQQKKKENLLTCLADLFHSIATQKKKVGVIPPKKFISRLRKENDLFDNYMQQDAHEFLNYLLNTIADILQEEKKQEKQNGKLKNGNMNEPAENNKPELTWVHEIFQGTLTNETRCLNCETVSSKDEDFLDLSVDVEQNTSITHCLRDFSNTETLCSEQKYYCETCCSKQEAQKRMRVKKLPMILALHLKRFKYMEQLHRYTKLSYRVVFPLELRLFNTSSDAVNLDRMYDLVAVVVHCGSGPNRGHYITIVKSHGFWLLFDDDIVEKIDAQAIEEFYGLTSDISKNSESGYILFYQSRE
USP54, sequence (Q70EL1 whole entry): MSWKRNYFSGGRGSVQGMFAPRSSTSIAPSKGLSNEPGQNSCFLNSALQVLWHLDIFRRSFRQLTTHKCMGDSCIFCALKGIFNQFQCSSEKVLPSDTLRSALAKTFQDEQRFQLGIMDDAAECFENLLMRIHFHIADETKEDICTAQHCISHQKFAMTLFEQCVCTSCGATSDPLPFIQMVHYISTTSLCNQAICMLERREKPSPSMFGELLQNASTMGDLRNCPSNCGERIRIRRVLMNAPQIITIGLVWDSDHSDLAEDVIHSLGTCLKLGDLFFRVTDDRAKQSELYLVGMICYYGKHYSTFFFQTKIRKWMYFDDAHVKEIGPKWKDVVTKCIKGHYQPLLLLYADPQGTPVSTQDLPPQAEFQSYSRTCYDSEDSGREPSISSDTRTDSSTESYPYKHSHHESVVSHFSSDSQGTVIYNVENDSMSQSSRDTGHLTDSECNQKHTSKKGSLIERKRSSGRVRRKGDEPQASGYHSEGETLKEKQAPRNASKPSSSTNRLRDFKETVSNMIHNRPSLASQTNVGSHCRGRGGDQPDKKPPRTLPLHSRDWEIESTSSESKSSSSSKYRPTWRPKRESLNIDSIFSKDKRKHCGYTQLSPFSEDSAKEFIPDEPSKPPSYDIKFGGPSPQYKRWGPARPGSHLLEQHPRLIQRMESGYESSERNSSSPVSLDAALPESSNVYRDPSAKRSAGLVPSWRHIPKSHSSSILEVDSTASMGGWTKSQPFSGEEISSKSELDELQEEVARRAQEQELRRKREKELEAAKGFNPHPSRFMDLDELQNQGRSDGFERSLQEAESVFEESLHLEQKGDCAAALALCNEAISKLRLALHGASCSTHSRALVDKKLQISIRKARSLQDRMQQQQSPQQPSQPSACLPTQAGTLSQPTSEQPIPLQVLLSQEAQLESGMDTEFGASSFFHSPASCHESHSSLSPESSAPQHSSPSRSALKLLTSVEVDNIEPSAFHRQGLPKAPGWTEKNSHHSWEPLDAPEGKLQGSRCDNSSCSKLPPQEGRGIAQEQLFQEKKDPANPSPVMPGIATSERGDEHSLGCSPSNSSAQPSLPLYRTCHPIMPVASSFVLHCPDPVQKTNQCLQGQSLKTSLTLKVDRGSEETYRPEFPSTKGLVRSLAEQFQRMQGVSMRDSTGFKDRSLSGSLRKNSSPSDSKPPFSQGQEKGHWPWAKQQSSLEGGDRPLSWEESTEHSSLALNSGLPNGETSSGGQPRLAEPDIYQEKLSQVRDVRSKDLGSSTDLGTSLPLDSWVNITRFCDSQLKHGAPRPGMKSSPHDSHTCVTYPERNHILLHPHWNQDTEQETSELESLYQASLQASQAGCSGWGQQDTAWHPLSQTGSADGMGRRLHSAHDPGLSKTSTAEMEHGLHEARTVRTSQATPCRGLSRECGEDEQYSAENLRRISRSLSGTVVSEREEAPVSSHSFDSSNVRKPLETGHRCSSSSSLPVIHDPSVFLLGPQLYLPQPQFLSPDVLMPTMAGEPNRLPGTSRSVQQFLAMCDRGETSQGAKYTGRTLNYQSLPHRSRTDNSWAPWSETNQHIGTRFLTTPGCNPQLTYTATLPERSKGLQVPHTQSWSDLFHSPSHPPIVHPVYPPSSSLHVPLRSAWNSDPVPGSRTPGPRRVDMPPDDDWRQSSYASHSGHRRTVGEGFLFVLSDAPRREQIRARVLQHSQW
USP7, sequence (Q93009 whole entry, looked up): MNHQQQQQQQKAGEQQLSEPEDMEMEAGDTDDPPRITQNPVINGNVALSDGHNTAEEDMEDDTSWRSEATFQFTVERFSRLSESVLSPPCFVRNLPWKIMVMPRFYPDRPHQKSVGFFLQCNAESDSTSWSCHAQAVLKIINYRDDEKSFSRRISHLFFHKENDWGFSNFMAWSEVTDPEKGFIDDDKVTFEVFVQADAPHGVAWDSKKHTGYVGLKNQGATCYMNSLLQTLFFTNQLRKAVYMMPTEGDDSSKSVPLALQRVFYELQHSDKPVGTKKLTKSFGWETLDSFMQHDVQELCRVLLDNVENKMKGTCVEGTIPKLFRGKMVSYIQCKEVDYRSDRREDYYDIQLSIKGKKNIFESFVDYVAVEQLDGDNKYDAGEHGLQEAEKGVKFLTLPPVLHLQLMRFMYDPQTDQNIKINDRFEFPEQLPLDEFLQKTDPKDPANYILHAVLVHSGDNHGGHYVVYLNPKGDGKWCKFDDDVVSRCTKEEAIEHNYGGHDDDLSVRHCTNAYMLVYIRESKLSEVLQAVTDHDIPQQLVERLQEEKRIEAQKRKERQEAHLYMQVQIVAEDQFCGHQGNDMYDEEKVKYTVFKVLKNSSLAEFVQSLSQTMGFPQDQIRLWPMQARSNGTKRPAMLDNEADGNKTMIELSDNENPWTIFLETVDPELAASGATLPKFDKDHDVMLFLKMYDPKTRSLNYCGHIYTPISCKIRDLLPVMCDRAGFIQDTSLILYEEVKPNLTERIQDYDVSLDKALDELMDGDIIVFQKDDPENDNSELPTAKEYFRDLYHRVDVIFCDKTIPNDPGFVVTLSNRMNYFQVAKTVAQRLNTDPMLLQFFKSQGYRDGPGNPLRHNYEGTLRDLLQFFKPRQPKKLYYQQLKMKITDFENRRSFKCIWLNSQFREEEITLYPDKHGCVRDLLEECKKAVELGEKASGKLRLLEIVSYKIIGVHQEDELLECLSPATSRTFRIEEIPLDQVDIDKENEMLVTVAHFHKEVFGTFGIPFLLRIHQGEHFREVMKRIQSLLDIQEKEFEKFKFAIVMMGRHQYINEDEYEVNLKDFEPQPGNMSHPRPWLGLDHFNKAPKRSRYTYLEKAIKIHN

O=C(CCl)N1CCOCC1C1CC1 (stereo not given)
inactive: USP42 -0.112 | USP46 0.00778 | USP47 -0.0311 | USP48 0.0155 | USP5 0.147 | USP54 0.967 | USP7 -0.145 | USP8 -0.168 | USP9X -0.18 | UniProt O00487 -0.226
